The values that follow come from PubChem BioAssay (NCATS).

Test [1] addresses Lysosomal acid glucosylceramidase (Homo sapiens) (UniProt P04062). The test is described as follows: Glucocerebrosidase-p2 (AID 348; in the data active means potency below about 10 µM; further: potency means the concentration at half of the fitted maximal effect). As to conditions: purified GBA, blue fluorogenic substrate, 40 min. The essentials:
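Normal human glucocerebrosidase (0.2 nM) with blue fluorogenic substrate (80 uM final) in citrate/phosphate pH 5.9 with 10mM sodium taurocholate, 0.01% tween-20; 40 min RT, NaOH/glycine stop; fluorescence Ex 365/Em 440; AC50 from a titration from 0.6 nM upwards.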

Test [2] in a line: NFAT Signaling Pathway (AID 444; active means well fitted curve in either direction with a large enough effect, not every such curve was filed as active;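 further: carbachol stimulus at about its EC50 of 1 µM final; on the % scale 0 is the no-effect control and ±100 the full control effect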). As to conditions: Jurkat NFAT-bla M1, carbachol, beta-lactamase ratio, 5 h; at 7.69 µM (top of the series) unless noted. The essentials: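 Jurkat cells carrying an NFAT-driven β-lactamase reporter and co-transfected muscarinic M1 receptor were treated with compound plus carbachol (1 uM final, an EC50 level) for 5 h at 37 °C. CCF4 loading followed for 1 h at RT; 460/530 nm ratio gave %activity.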

In test [3] the target is Glucocorticoid receptor (Homo sapiens) (UniProt P04150). The experiment in a line: GR-GFP Redistribution (AID 450;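 active means compounds whose dose series gives a full or clear partial fitted curve of increased nuclear translocation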; further: potency means the concentration at half of the fitted maximal effect). As to conditions: U2OS GR-GFP nuclear translocation, laser cytometry, 2 h.
Test [4] has the same target. The test is described as follows: GR-EFC Redistribution (AID 451; calls by dose curve; further: potency means the concentration at half of the fitted maximal effect). As to conditions: CHO-K1 GR-EFC translocation, beta-gal luminescence, 2 h. Summed up: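 CHO-K1 cells stably expressing nuclear-localized β-gal enzyme acceptor and GR fused C-terminally to the enzyme donor fragment; ligand-driven nuclear translocation restores β-gal by complementation. Compounds titrated up to 46 uM final, 2 h at 37 °C; luminescence read.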

Test [5] has as its target Mitogen-activated protein kinase 10 (Mus musculus) (UniProt Q61831). The experiment in a line: JNK3 AlphaScreen Assay (AID 530; active means well fitted curve in either direction with a large enough effect, not every such curve was filed as active;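 further: kinase came from lysate of stimulated human HepG2 cells; signal reports phosphorylation of biotinylated GST-cJun 1-79 at Ser73 with 10 µM ATP; on the % scale 0 is the no-effect control and ±100 the full control effect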). As to conditions: JNK3 lysate, c-Jun phosphorylation; series mostly up to 57.1 µM. Summed up:
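Biotinylated GST-cJun(1-79) served as substrate for JNK3 in HepG2 lysates stimulated with IL-1beta and TNF-alpha. ATP was 10 uM final, pH 7.6. Ser73 phosphorylation was quantified by AlphaScreen (680 nm excitation).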
(Bead proximity is the source of the signal in Alpha formats.)

Test [6] concerns the target 3',5'-cyclic-AMP phosphodiesterase 4B (Homo sapiens) (UniProt Q07343). The test is described as follows: qHTS Assay for Inhibitors of PDE-IV (AID 607; active means well fitted activation curve with a large enough effect in the main read-out, with a control signal flat, not every such curve was filed as active; further: % of control where 0% means no effect). As to conditions: HEK293 ACTOne CNG channel cells, membrane potential fluorescence; series mostly up to 22.9 µM. Summed up:
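The readout is membrane depolarisation from a cAMP-sensing CNG channel, detected with a potential dye at ex 535/em 590. Cells were HEK293-derived (endogenous PDE-IV) at 1000 cells/well, titrated up to 22.9 uM final.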

The target of test [7] is Cytochrome P450 3A4 (Homo sapiens) (UniProt P08684). The test is described as follows: qHTS Assay for Activators of Cytochrome P450 3A4 (AID 885). Further: nearly all actives have a fitted effect of over 65% in size. As to conditions: recombinant CYP3A4, Luciferin-PPXE luminescence, 60 min; series mostly up to 57.1 µM. Summed up: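 Activators are scored by enhanced luminescence from CYP3A4 conversion of luciferin-PPXE (25uM, equal to KM) to luciferin, after 60 min at RT with an NADPH-regenerating system.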

The target in test [8] is Dual specificity protein kinase CLK4 (Homo sapiens) (UniProt Q9HAZ1). The experiment in a line: qHTS Assay for Inhibitors of CDC-like Kinase 4 (ADP-Glo Assay) (AID 1771). Further: nearly all actives have a fitted effect of over 70% in size. Further: potency means the concentration at half of the fitted maximal effect. As to conditions: recombinant CLK4, ADP-Glo luminescence; series mostly up to 80 µM. The essentials: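 25 nM Clk4, 100 uM RS peptide, 1 uM ATP (final); 2 mM MgCl2, 0.5 mM EGTA, 2.5 mM DTT, 0.01% Triton X-100; 1 hr RT. ADP-Glo readout: ATP depletion 45 min, conversion/luciferase 30 min, luminescence.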
In general terms: Quantitative high-throughput screening tests each substance at several concentrations.

Test [9] shares this target. The experiment in a line: qHTS Assay for Inhibitors of CDC-like Kinase 4 (ADP-FP Assay) (AID 1795).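 Further: recombinant human CLK4 phosphorylating RS repeat peptide at 1 µM ATP; on the % scale 0 is the no-effect control and ±100 the full control effect; nearly all actives have a fitted effect of over 60% in size.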 As to conditions: Transcreener ADP fluorescence polarization; series mostly up to 50 µM. The essentials: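 FP readout: Orange Transcreener ADP2 tracer (4 nM) plus ADP antibody, read after 30 min at room temperature. Kinase step: 6.25 nM Clk4, 100 uM RS peptide, 1 uM ATP, pH 7.5, 1 h.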

The target in test [10] is Ubiquitin carboxyl-terminal hydrolase 1 (Homo sapiens) (UniProt O94782). The experiment in a line: Inhibitors of USP1/UAF1: Pilot qHTS (AID 504865).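 Further: rhodamine fluorescence freed from ubiquitin-rhodamine substrate followed over time; top concentration of the series differs between compounds; on the % scale 0 is the no-effect control and ±100 the full control effect; nearly all actives have a fitted effect of over 35% in size.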 As to conditions: purified USP1/UAF1, Ub-rhodamine cleavage fluorescence; series mostly up to 54.9 µM. Summed up:
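1nM USP1/UAF1 + cpd, 15 min RT; start w/ Ub-Rho 150nM final; kinetic FL 480/540 nm, 6 reads q60 s. Buffer 50mM HEPES pH 7.8, 0.5mM EDTA, 1mM TCEP, 0.01% Tween-20, 0.1 mg/ml BSA.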

Test [11] in a line: Primary qHTS for small molecule stabilizers of the endoplasmic reticulum resident proteome: Secreted ER Calcium Modulated Protein (SERCaMP) assay (AID 1508630). Further: on the % scale 0 is the no-effect control and ±100 the full control effect. As to conditions: SH-SY5Y GLuc-SERCaMP (Gaussia luciferase released on ER calcium loss) secretion, thapsigargin, luminescence; series mostly up to 38.4 µM. Summed up: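 The SH-SY5Y reporter protocol was run at 3 concentrations up to 38.3 uM (primary) or 11 concentrations (follow-up): 16 h compound, 100 nM thapsigargin for 4 h, then extracellular luciferase luminescence.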

The nature of test [12]: AP1 Signaling Pathway (AID 357; active means well fitted curve in either direction with a large enough effect, not every such curve was filed as active; further: on the % scale 0 is the no-effect control and ±100 the full control effect). As to conditions: ME-180 AP-1-bla reporter, EGF-induced, beta-lactamase ratio, 5 h; at 7.69 µM (top of the series) unless noted. Summed up: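 AP-1-bla ME-180 cells with beta-lactamase reporter under AP-1 response element, stimulated with EC50 EGF; compounds titrated, 5 hours at 37 degrees Celsius. CCF4 read at 460/530 nm ratio; positive and negative modulators judged by AC50.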

The target of test [13] is Cytochrome P450 1A2 (Homo sapiens) (UniProt P05177). The test is described as follows: p450-cyp1a2 (AID 410; calls by dose curve; further: potency means the concentration at half of the fitted maximal effect). As to conditions: recombinant CYP1A2, luciferin-ME demethylation, luminescence; series mostly up to 57 µM. Summed up:
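20nM CYP1A2, 100uM Luciferin-ME (=Km), 100mM KPO4; cpd 10 min RT; +NADPH regen, 60 min RT; stop/detect 20 min; luminescence. Normalized to furafylline 57 uM = full inhibition.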

Test [14] is described as follows: Stat Signaling Pathway (AID 446; active means well fitted curve in either direction with a large enough effect, not every such curve was filed as active). As to conditions: ME-180 SIE beta-lactamase reporter, IL-6 stimulated, 5 h; at 7.69 µM (top of the series) unless noted. Summed up:
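Emission at 460 and 530 nm (excitation 405 nm) reports SIE-controlled beta-lactamase in ME-180 cells. Cells received compound with 40 pM IL-6 for 5 hrs at 37 C; data scaled between 300 pM IL-6 and 125 nM JAK-inhibitor controls.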

Test [15] concerns the target Cytochrome P450 2C9 (Homo sapiens) (UniProt P11712). The test is described as follows: qHTS Assay for Inhibitors and Substrates of Cytochrome P450 2C9 (AID 883). Further: nearly all actives have a fitted effect of over 60% in size. Further: potency means the concentration at half of the fitted maximal effect. As to conditions: recombinant CYP2C9, luciferin-H luminescence, 60 min; series mostly up to 57.1 µM. The essentials: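 Human CYP2C9 (10nM) hydroxylated Luciferin-H (100uM, at its KM) to luciferin in 25mM KPO4. Compound was preincubated 10 min at 37C, then NADPH regeneration started a 60 min reaction at 37C. Luminescence was read after detection reagent, normalized to 57uM sulphaphenazole.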

Test [16] in a line: qHTS Assay for Identification of Small Molecule Agonists for Hypoxia Response Element Signaling Pathway (AID 914; active means well fitted activation curve with a large enough effect in the signal ratio, with a control signal flat, not every such curve was filed as active; the % refers to the signal ratio; further: % of control where 0% means no effect). As to conditions: ME-180 (cervical carcinoma) HRE-bla reporter, beta-lactamase ratio, CoCl2, 17 h; activation: active compounds read high. The essentials: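 Read-out: CCF4 FRET ratio of 460nm to 530nm emission (excitation 405nm) after 2.5 hours at room temperature, taken from HRE-bla ME-180 cells that had been exposed to compound and EC50 CoCl2 for 17 hours.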

Test [17] concerns the target Cytochrome P450 2C19 (Homo sapiens) (UniProt P33261). The test is described as follows: qHTS Assay for Inhibitors and Substrates of Cytochrome P450 2C19 (AID 899). Further: potency means the concentration at half of the fitted maximal effect; nearly all actives have a fitted effect of over 60% in size. As to conditions: recombinant CYP2C19, luciferin-H EGE luminescence; series mostly up to 57.1 µM. Summed up:
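Human CYP2C19 (5nM) with Luciferin-H EGE at 10uM (its KM) in 50mM KPO4 was preincubated with compound for 10 min at 37C. NADPH regeneration started a 60 min 37C reaction. Luciferin was read by luminescence, normalized to 57uM ketoconazole.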

The target in test [18] is Cytochrome P450 3A4 (Homo sapiens) (UniProt P08684). The test is described as follows: qHTS Assay for Inhibitors and Substrates of Cytochrome P450 3A4 (AID 884). Further: potency means the concentration at half of the fitted maximal effect; nearly all actives have a fitted effect of over 50% in size. As to conditions: recombinant CYP3A4, Luciferin-PPXE luminescence; series mostly up to 57.1 µM. Summed up: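 Luminescent readout of luciferin produced by CYP3A4 (20 nM) dealkylation of Luciferin-PPXE, 25 uM (its KM). NADPH-driven reaction ran 60 min at RT after 10 min compound preincubation; data scaled to 57 uM ketoconazole as 100% inhibition.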

In test [19] the target is Cytochrome P450 2D6 (Homo sapiens) (UniProt P10635). The experiment in a line: qHTS Assay for Inhibitors and Substrates of Cytochrome P450 2D6 (AID 891). Further: potency means the concentration at half of the fitted maximal effect; nearly all actives have a fitted effect of over 60% in size. As to conditions: recombinant CYP2D6, luciferin-ME EGE luminescence; series mostly up to 57.1 µM. The essentials: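 Luminescent read-out of luciferin formed by 5 nM human CYP2D6 demethylating 30 uM Luciferin-ME EGE (Km level) over 60 min at room temperature after NADPH regeneration addition. Data normalized to full inhibition by 1.43 uM quinidine.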

Values without a mark were called inactive. Inconclusive results are not listed. The source made the active and inactive calls. Unless noted, the call rests on the fitted dose curve; in most records, active means well fitted curve in the direction sought with a large enough effect; inconclusive means small, poorly fitted or top-dose-only effect, or another doubt; inactive means no such curve, though single readings can be large; an effect the other way counts as inactive or inconclusive.

Sequence of Cytochrome P450 3A4 (Homo sapiens) (P08684 whole entry, looked up): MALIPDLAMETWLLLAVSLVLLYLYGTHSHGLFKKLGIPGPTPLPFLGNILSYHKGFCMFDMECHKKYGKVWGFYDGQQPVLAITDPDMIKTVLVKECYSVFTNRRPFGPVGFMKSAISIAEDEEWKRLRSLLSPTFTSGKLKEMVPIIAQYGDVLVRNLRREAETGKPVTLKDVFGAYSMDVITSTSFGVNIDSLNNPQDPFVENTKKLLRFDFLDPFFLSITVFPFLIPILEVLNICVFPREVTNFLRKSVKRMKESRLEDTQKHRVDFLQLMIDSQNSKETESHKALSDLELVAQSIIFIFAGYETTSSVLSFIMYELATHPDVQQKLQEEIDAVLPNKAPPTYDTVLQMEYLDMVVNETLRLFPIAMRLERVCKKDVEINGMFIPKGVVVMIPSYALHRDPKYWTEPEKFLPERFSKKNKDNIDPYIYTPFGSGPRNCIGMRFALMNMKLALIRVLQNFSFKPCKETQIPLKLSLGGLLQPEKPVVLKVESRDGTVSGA
Sequence of 3',5'-cyclic-AMP phosphodiesterase 4B (Homo sapiens) (Q07343 whole entry, looked up): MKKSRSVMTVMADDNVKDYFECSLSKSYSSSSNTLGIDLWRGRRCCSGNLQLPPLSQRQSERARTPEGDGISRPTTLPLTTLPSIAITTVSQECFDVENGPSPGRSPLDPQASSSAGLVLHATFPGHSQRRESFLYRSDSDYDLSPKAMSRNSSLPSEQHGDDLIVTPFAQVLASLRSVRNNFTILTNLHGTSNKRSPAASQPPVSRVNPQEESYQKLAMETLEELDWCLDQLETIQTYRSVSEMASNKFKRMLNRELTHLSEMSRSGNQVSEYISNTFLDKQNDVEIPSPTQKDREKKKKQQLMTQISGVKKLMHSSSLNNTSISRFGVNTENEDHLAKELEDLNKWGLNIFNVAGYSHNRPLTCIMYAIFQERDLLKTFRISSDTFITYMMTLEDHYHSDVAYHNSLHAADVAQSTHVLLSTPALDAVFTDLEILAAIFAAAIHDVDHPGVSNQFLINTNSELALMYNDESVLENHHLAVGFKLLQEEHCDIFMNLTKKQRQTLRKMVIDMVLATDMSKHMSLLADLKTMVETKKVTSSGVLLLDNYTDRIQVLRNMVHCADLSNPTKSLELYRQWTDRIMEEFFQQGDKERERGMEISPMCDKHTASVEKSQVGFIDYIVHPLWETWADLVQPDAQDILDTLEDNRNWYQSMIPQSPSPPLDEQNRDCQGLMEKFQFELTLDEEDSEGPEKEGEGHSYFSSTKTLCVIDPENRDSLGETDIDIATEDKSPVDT
Sequence of Lysosomal acid glucosylceramidase (Homo sapiens) (P04062 whole entry, looked up): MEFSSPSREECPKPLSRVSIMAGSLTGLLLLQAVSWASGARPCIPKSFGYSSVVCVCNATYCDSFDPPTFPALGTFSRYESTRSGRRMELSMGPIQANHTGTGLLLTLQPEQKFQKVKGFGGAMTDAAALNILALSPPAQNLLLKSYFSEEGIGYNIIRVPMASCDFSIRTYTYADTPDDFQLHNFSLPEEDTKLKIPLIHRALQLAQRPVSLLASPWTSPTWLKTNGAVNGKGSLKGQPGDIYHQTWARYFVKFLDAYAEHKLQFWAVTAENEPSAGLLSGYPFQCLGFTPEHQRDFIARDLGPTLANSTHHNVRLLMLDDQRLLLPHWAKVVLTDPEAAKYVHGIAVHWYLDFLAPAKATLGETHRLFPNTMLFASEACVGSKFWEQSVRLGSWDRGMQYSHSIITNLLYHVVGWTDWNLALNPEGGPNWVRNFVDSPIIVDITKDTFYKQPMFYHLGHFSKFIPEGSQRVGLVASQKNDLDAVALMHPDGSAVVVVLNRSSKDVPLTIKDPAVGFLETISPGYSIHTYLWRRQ
Sequence of Glucocorticoid receptor (Homo sapiens) (P04150 whole entry, looked up, the tested form may be a part): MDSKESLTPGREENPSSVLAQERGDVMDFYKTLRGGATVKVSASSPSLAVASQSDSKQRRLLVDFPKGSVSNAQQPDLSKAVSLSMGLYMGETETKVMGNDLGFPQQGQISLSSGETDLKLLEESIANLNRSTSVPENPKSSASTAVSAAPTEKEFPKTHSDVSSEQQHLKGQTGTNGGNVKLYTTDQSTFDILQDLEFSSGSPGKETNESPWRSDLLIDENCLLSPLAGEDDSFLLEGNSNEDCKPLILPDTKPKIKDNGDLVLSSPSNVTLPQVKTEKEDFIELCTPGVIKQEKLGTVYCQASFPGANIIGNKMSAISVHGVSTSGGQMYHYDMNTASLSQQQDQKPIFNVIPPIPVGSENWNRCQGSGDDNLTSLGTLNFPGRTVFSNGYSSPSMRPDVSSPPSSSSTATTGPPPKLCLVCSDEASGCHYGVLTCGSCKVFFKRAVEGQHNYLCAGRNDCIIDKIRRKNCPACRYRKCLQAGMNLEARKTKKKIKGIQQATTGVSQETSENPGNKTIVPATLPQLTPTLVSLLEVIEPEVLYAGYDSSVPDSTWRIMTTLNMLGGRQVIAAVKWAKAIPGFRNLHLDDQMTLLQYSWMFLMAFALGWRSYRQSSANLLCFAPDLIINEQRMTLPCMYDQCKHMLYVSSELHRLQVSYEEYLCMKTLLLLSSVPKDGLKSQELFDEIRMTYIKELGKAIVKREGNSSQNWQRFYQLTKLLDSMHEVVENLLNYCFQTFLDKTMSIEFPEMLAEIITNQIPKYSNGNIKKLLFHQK
Sequence of Dual specificity protein kinase CLK4 (Homo sapiens) (Q9HAZ1 whole entry, looked up): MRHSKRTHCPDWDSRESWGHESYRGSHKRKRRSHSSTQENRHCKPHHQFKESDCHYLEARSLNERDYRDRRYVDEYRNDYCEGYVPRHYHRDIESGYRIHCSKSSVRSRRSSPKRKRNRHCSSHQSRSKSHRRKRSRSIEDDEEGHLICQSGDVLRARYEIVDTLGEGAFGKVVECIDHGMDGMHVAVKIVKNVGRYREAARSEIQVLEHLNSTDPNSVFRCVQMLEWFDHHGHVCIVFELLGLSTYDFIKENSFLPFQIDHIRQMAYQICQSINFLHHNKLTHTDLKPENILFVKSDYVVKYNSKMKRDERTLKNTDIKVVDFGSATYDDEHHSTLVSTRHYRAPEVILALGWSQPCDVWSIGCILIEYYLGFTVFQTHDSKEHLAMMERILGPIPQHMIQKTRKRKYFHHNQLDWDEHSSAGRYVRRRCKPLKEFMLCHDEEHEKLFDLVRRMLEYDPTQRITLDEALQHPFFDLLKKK
Sequence of Cytochrome P450 1A2 (Homo sapiens) (P05177 whole entry, looked up): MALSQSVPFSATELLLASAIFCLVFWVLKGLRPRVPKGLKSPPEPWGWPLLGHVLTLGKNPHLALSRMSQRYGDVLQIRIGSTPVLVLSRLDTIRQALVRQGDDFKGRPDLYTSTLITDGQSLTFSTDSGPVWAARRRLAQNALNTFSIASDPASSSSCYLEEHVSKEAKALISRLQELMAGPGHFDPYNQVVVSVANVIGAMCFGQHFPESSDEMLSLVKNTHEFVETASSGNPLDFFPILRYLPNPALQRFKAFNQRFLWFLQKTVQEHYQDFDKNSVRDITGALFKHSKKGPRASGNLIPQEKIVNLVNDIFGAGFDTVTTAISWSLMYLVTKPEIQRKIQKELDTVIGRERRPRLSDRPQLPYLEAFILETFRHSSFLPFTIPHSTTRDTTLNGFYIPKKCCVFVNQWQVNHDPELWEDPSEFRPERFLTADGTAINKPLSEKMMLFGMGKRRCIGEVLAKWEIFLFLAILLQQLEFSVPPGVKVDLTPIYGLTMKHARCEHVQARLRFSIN
Sequence of Ubiquitin carboxyl-terminal hydrolase 1 (Homo sapiens) (O94782 whole entry, looked up): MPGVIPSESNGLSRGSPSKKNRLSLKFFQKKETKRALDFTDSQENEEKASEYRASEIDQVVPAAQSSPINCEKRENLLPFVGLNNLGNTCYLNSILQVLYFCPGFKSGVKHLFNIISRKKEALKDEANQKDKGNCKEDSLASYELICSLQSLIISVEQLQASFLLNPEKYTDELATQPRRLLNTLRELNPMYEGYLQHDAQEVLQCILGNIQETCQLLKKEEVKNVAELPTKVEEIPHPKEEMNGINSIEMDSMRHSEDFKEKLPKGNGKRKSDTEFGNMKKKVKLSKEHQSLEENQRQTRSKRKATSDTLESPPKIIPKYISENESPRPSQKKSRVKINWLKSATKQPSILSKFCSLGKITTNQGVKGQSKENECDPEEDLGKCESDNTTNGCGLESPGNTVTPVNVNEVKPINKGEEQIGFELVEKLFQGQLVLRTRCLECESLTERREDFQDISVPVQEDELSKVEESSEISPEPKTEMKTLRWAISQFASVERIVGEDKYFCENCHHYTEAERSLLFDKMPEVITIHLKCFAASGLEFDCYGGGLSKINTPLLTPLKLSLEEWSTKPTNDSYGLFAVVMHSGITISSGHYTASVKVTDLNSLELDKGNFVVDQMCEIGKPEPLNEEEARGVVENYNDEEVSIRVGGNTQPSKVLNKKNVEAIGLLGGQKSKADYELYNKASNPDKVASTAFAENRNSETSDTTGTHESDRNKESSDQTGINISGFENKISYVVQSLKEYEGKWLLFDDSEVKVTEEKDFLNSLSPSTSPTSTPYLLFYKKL
Sequence of Cytochrome P450 2C19 (Homo sapiens) (P33261 whole entry, looked up): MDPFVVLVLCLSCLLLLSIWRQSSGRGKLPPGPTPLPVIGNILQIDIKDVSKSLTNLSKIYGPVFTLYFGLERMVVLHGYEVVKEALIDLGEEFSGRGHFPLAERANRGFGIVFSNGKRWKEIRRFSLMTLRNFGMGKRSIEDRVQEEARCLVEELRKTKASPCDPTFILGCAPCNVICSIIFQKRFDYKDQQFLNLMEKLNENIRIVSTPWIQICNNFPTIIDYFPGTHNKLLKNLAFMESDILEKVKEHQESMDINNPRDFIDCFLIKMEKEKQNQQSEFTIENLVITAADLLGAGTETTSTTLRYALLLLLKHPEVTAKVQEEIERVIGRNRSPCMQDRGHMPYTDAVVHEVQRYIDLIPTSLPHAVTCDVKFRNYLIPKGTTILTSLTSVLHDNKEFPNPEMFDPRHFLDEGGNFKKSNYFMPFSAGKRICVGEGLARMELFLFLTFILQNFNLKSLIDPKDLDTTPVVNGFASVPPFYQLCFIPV

As to `Cn1c(=O)c(-c2ccc(Cl)cc2)nc2cnc(N3CCNCC3)nc21`, the Potency was > 11.4 µM in test [1], > 9.22 µM in test [3] and > 46 µM in test [4]. Further, in test [2], the activity change, negative = inhibition is 204% [activator] (active). Besides, the Potency entry in [5], in test [6], in test [7], in test [8], in test [9] and in [10] was “inactive” throughout. Also, the outcome in test [11] was inactive.

Take `CS(=O)(=O)Nc1cccc(-c2cc(Nc3ccccc3)ncn2)c1`: the Potency was > 11.4 µM in [1]; 0.398 µM (active) in test [13]; > 46 µM in test [3]; > 46 µM in test [4]; 35.5 µM (active) in test [8]. The activity change, negative = inhibition in test [12] is -27.9%; in test [2], 10.9%; in test [15] it was 56.3% [at 2.29 µM]. The activity, negative = inhibition in [14] was 3.87%. The Potency entry in [5], in test [6], in [7] and in test [10] was “inactive” each time. In addition, the activation in test [16] is -13.8%. Further, in test [11], the outcome was inactive.

`Cc1nc2cnc(N(C)C)nc2n(CCc2ccccc2)c1=O`: the Potency in test [1] is > 11.4 µM; in test [13] it was 1.26 µM (active); in [3] it was > 9.22 µM; in test [4] it was > 46 µM; in test [17], 0.631 µM (active); in test [8] it was 35.5 µM (active). For the same molecule, the activity change, negative = inhibition in test [12] is -5.39%; in test [2], -14.5%. Moreover, the Potency result in [5], in test [7], in [9] and in [10] was “inactive” throughout. Moreover, the activation in test [16] is -12%. For the same molecule, the result in [11] was inactive.

On to `COc1ccc2[nH]cc(CCNc3nc(-c4ccc(N(C)C)cc4)nc4ccccc34)c2c1`, for which the Potency is 0.554 µM (active) in test [1]; 1.26 µM (active) in test [13]; > 46 µM in test [3]; > 46 µM in test [4]; 0.398 µM (active) in test [15]; 2.51 µM (active) in test [18]. For the same molecule, the Potency was 7.94 µM (active) in test [19], 7.94 µM (active) in test [17] and 28.2 µM (active) in test [8]. Further, the Potency entry in test [7], in test [9] and in test [10] was “inactive” in each case. Also, the outcome in test [11] was inactive.

In the case of `COc1ccccc1CNc1ccnc(-c2c(C)noc2C)n1`, the Potency is > 11.4 µM in test [1]; 0.398 µM (active) in [13]; > 46 µM in [3]; > 46 µM in test [4]; 5.01 µM (active) in test [18]. The activity change, negative = inhibition in [12] was 18%; in test [2] it was -13.8%. For the same molecule, the activity, negative = inhibition in [14] is -17.2%. Besides, the Potency entry in [5], in test [7], in [8] and in test [9] was “inactive” throughout. In test [11], the outcome was inactive.

Consider `COc1cccc(Cn2c(=O)cnc3cnc(Nc4ccccc4)nc32)c1`, for which the Potency in test [1] is > 11.4 µM; in [3], > 46 µM; in test [4], > 46 µM; in [8], 2.24 µM (active). Moreover, the figures for the activity change, negative = inhibition in [12] and in [2] were -26.5% and 17.1%, respectively. For the same molecule, the activity, negative = inhibition in [14] was -29.7%. The Potency result in test [5], in test [6], in test [9] and in test [10] was “inactive” in each case. The outcome in test [11] was inactive.

As for `O=c1c(-c2ccccc2)nc2cnc(N3CCOCC3)nc2n1Cc1ccc(F)cc1`, the Potency was > 11.4 µM in test [1], 20 µM (active) in test [13], > 9.22 µM in test [3] and > 46 µM in test [4]. Moreover, the Potency result in test [5], in test [8], in test [9] and in test [10] was “inactive” throughout. In test [11], the result was inactive.
